Sampled rows, rich in hits. Any-hit rate of the full collection: about 4.5%.
hgDAF-12 ag = H. glycines DAF-12 receptor agonists, primary screen, cell-based, luminescence, HEK293, GAL4 fusion, UAS-luciferase; Nuclear hormone receptor DAF-12 (Heterodera glycines), GAL4 fusion; HEK293 GAL4-hgDAF12 UAS-luciferase reporter, agonist luminescence; normalized to butyrate control; activation, % at 6.8 µM; 1.8% of 370,000 active; AID 687014, 2013;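 active = activation above a cutoff set at the mean of all screened compounds plus 3 SD, cut at about 10% in these data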
hcDAF12 agonist = H. contortus DAF-12 nuclear receptor activators, primary screen, cell-based, luminescence, HEK293, lit1-tk-luc reporter. HEK293 hcDAF-12 lit1-tk-luc reporter; 0% DMSO, 100% Δ7-dafachronic acid. activation, % at 6.8 µM. 1.4% of 370,000 active;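 active = activation above the mean of all tested compounds plus 3 SD, cut at about 5.5% in these data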
ssDAF12 agonist = S. stercoralis DAF-12 nuclear receptor activators, primary screen, cell-based, luminescence, HEK293, GRIP1 co-expression, lit1-tk-luc; Nuclear hormone receptor DAF-12 (Strongyloides stercoralis); HEK293 ssDAF-12/GRIP1 lit1-tk-luc reporter; % of 3 µM dafachronic acid response; activation, % at 6.8 µM; 1% of 370,000 active; AID 652126, 2013;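 active = activation above the mean over all tested compounds plus 3 SD, cut at about 0.9% in these data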
DAX1 inh-1 = DAX1 (NR0B1) inhibitors, primary screen, cell-based, HEK293, Gal4-DAX1, luciferase luminescence; inhibition, % at 6.75 µM; 0.99% of 340,000 active; HEK293 Gal4-DAX1 luciferase reporter; Nuclear receptor subfamily 0 group B member 1 (Homo sapiens), P51843;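 active = inhibition above the mean over all tested compounds plus 3 SD, cut at about 4.2% in these data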;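 note: inhibition shows as a rise in luminescence from relieved DAX1 repression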
Target sequence (P51843 207-470 limits assumed): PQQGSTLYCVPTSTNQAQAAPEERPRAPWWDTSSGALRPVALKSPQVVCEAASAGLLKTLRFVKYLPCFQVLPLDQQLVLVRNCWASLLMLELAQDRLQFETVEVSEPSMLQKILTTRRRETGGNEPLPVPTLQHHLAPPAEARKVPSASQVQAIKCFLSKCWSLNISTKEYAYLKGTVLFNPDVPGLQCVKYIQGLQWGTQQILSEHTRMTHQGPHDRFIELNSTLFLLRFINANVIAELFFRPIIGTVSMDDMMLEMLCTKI
GAA850 FXN act = FXN promoter activators, primary screen, cell-based, luciferase luminescence, HEK293 lucGAA850; HEK293 lucGAA850 FXN promoter luciferase reporter, 24 h; percent of 10 µM SAHA response; activation, % at 6 µM; 0.56% of 360,000 active;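 active = activation above the average of all compounds screened plus 3 SD, cutoff fixed separately per campaign, cut at about 7.5% in these data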
DAX1 inh-2 = DAX1 (NR0B1) inhibitors on StAR promoter, primary screen, cell-based, luminescence, SF-1 (NR5A1), full-length DAX-1. HEK293T StAR-luciferase reporter, SF-1/DAX-1 repression relief. inhibition, % at 6.8 µM. 1.1% of 370,000 active. AID 652010, 2013;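 active = inhibition above the mean over all tested compounds plus 3 SD, cut at about 3.6% in these data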;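 note: higher inhibition means more luminescence from relief of DAX-1 repression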
DAX1 inh confirm = DAX1 (NR0B1) inhibitors relieving SF-1 repression, confirmation, cell-based, luminescence, HEK293T, full-length DAX-1, SF-1 activated StAR promoter | HEK293T StAR-promoter luciferase reporter, SF-1/DAX-1 repression | inhibition, % at 6.8 µM | 87% of 2,400 active | AID 652134, 2013 | shares compounds with DAX1 inh-2;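 active = inhibition above the average of every tested compound plus 3 SD, cut at about 3.8% in these data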
SF1 AF2mut Luc = StAR reporter signal changes without DAX1, counter-screen for DAX1 inhibitor project, cell-based, luminescence, AF-2 mutant SF-1, transactivation | shares compounds with DAX1 inh-2 | HEK293 StAR-luciferase, SF-1 AF2 mutant | inhibition, % at 6.8 µM | 78% of 2,400 active | AID 652136, 2013;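 active = inhibition above the mean of all tested compounds plus 3 SD, cut at about 3% in these data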
Of the large screens only hits and unclear results are named; the others gave an inactive call (follow-up assays come after a bar, where shown).

Cc1ccc(NC(=O)CCC(=O)c2cccs2)c(Br)c1	DAX1 inh-2 8.0 | DAX1 inh confirm 7.6 | SF1 AF2mut Luc 5.5
Cc1ccc(CN(C)C[C@H]2OCc3cnnn3CCCC(=O)N([C@H](C)CO)C[C@@H]2C)cc1	none (no result: DAX1 inh-1, GAA850 FXN act)
Cc1ccc(-n2c(Cc3cccs3)nnc2SCC(=O)Nc2ccccc2-c2ccccc2)cc1	none (no result: DAX1 inh-1, GAA850 FXN act)
COC(=O)C[C@H]1CC[C@H]2[C@H](COc3ccc(NC(=O)Cc4cccs4)cc3C(=O)N2C)O1	none (no result: DAX1 inh-1, GAA850 FXN act)
CCN(C(=O)c1cccs1)C1CCS(=O)(=O)C1 (stereo unspecified)	none
CCc1ccc(NC(=O)Nc2ccon2)cc1	DAX1 inh-2 4.6 | DAX1 inh confirm 5.6 | SF1 AF2mut Luc 5.4
Cc1cccc(C)c1N1C(=O)c2ccccc2NC(=O)C1C(=O)NCCc1ccccc1F (stereo unspecified)	DAX1 inh-2 4.7 (no result: DAX1 inh-1, GAA850 FXN act) | DAX1 inh confirm inactive | SF1 AF2mut Luc inactive
O=C(NCc1cccs1)C1CCN(S(=O)(=O)c2cccc3ccccc23)CC1	none (no result: DAX1 inh-1, GAA850 FXN act)
CCc1ccc2oc(C(=O)Nc3nonc3C)c(C)c2c1	hgDAF-12 ag 11, DAX1 inh-2 12 | DAX1 inh confirm 7.8 | SF1 AF2mut Luc 3.6
CCN1CCN(c2ccc(NC(=O)c3ccc4c(c3)OCCO4)cc2C)CC1	hgDAF-12 ag 11, DAX1 inh-2 7.9 | DAX1 inh confirm 11 | SF1 AF2mut Luc 5.2
N#CCC(=O)Nc1ccc(C(=O)OCC(=O)NC2CCCc3ccccc32)cc1 (stereo unspecified)	none
COc1ccc(C(=O)C[n+]2cn(C(F)F)c3ccccc32)c(F)c1	DAX1 inh-2 7.3 | DAX1 inh confirm inactive | SF1 AF2mut Luc 3.9
CCC(=O)Nc1ccc(C(=O)COC(=O)c2nc3nccc(C)n3n2)cc1	none
Cc1cccc(-c2ccc3c(c2)C2CC3CCN2)c1 (stereo unspecified)	none
Cc1ccc2nc(N(CCCN(C)C)C(=O)c3ccc4ncsc4c3)sc2c1	DAX1 inh-2 6.4 | DAX1 inh confirm 11 | SF1 AF2mut Luc 7.8
O=C(Nc1ccccc1)OCC1CCCN2CCCCC12 (stereo unspecified)	none
O=C(Nc1ccc2c(c1)C(=O)OC2)c1ccc(Cl)cc1	none
Cc1c(C(=O)NC2CC(=O)N(c3ccc4c(c3)OCCO4)C2)cccc1[N+](=O)[O-] (stereo unspecified)	none
O=C(Cc1cccs1)N/N=C/C=C\c1ccco1	none
Cc1cc(NC(=O)c2nn(C)c(C)c2Br)no1	DAX1 inh-2 4.6 | DAX1 inh confirm 4.6 | SF1 AF2mut Luc 5.2
C=CCCC(=O)N(Cc1ccccc1)c1ccccc1C(=O)Nc1cc(OC)ccc1OC	none (no result: DAX1 inh-1, GAA850 FXN act)
O=S1(=O)CC(N2CC=CC2)CN1Cc1cn(Cc2ccc(F)cc2)nn1 (stereo unspecified)	DAX1 inh-2 5.2 (no result: DAX1 inh-1, GAA850 FXN act) | DAX1 inh confirm inactive | SF1 AF2mut Luc inactive
Cc1ccc(NC(=O)C[n+]2cc(-c3ccccc3)n3c2CCC3)cc1	none (no result: DAX1 inh-1)
CSc1nc2ccsc2c(=O)n1-c1ccccn1	none
C/C(=N/NC(=O)c1ccoc1C)c1ccc(NC(=O)C2CCCC2)cc1	hgDAF-12 ag 15, hcDAF12 agonist 6.0, DAX1 inh-2 6.1 | DAX1 inh confirm 5.3 | SF1 AF2mut Luc 4.2
CCOC(=O)c1nn(-c2ccc3c(c2)OCCO3)cc1O	hgDAF-12 ag 13, DAX1 inh-2 8.0 | DAX1 inh confirm 9.7 | SF1 AF2mut Luc 5.7
CC(C)[C@H](NC(=O)OC(C)(C)C)c1cc(C(=O)N2CCOCC2)c(N)s1	DAX1 inh-2 6.0 (no result: DAX1 inh-1, GAA850 FXN act) | DAX1 inh confirm inactive | SF1 AF2mut Luc inactive
COc1ccc(CN(CCN2CCOCC2)C(=O)c2cc(Cl)ccc2F)cc1OC	none (no result: DAX1 inh-1, GAA850 FXN act)
NC(=NC(=O)/C=C/c1ccccc1Br)N(CC#Cc1ccccc1)CC#Cc1ccccc1	none (no result: DAX1 inh-1, GAA850 FXN act, DAX1 inh-2)
CCOc1ccc(NC(=O)c2ccc3c(c2)N(C)CCS3)cc1	DAX1 inh-2 5.0 | DAX1 inh confirm 5.0 | SF1 AF2mut Luc inactive
COc1ccc(S(=O)(=O)N2CCCCC2)cc1NC(=O)CNc1ccccc1C(C)=O	none
COc1ccc(C2=Nc3ccccc3N(C(=O)c3ccc(C)cc3)C2C(=O)Nc2c(C)cccc2C)cc1 (stereo unspecified)	none (no result: DAX1 inh-1, GAA850 FXN act)
CCCCn1c(=NC(=O)c2ccco2)c(C(=O)OCC)cc2c(=O)n3ccccc3nc21	none
CCOC(=O)c1ccc(NC(=O)N2CCCCCC2)cc1	DAX1 inh-2 5.0 | DAX1 inh confirm 14 | SF1 AF2mut Luc 8.0
CCOC(=O)c1c(C)[nH]c(C(=O)OCc2ccc(F)cc2)c1C	DAX1 inh-2 5.7 | DAX1 inh confirm 7.5 | SF1 AF2mut Luc 5.8
O=c1cc(-c2ccco2)oc2ccccc12	none
COc1cc(SC)ccc1C(=O)NNC(=O)c1cc(C)oc1C	hgDAF-12 ag 13, DAX1 inh-2 12 | DAX1 inh confirm 6.9 | SF1 AF2mut Luc 5.0
CC1S/C(=N/N=C2CCCCC2)NC1=O (stereo unspecified)	none
c1ccc(-n2c(SCc3cccc4ccccc34)nnc2-c2ccncc2)cc1	none (no result: DAX1 inh-1, GAA850 FXN act)
O=C(/C=C/c1cccs1)Nc1scc(-c2ccccc2)c1C(=O)O	hgDAF-12 ag 13, DAX1 inh-2 4.7 | DAX1 inh confirm 7.3 | SF1 AF2mut Luc 3.6
CC(=O)c1cccc(-c2ccnc3c2CC(C(=O)NCc2ccccc2)O3)c1 (stereo unspecified)	DAX1 inh-2 4.8 (no result: DAX1 inh-1) | DAX1 inh confirm 12 | SF1 AF2mut Luc inactive
CN(C(=O)C1CCC(=O)N(Cc2cccc(F)c2)C1)C1CCCCC1 (stereo unspecified)	DAX1 inh-2 5.2 | DAX1 inh confirm 4.0 | SF1 AF2mut Luc inactive
CCN(CC)S(=O)(=O)c1ccc(NC(=O)CCN2C(=O)C3CC=CCC3C2=O)cc1 (stereo unspecified)	DAX1 inh-2 5.2 | DAX1 inh confirm inactive | SF1 AF2mut Luc inactive
